According to PubChem BioAssay (Tox21):
Inconclusive results are not listed. Active and inactive are the calls of the source. Unless noted, calls follow the shape of the full dose curve.

What was measured:
[1] = molecular target: Acetylcholinesterase (Homo sapiens) (UniProt P22303); experiment: Acetylcholinesterase (AChE) small molecule antagonists: colormetric cell-based qHTS assay (AID 1347395); also: % is scaled to controls: 0 for no effect and ±100 for the full control effect; nearly all actives have a fitted effect of over 30% in size
Summary of the method: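 AChE inhibition read colorimetrically via DTNB–thiocholine in SH-SY5Y cells. Compound 30 min, substrate 90 min, both 37 C.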

[2] = molecular target: Acetylcholinesterase (Homo sapiens) (UniProt P22303); experiment: Acetylcholinesterase (AChE) small molecule antagonists: fluorescence cell-based qHTS assay (AID 1347398); settings: Potency: AChE activity; outcome: AChE activity; also: % is scaled to controls: 0 for no effect and ±100 for the full control effect; nearly all actives have a fitted effect of over 50% in size
Summary of the method: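 SH-SY5Y, 2,000 cells/well, attached overnight; cmpd 30 min 37 C; acetylthiocholine/Thiolite Green cocktail 40 min RT; fluorescence Ex/Em 490/520 nm.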

[3] = molecular target: Acetylcholinesterase (Homo sapiens) (UniProt P22303); experiment: Acetylcholinesterase (AChE) small molecule antagonists: enzyme-based qHTS assay with human liver microsomes (AID 1347399); settings: Potency: qHTS inhibition; outcome: qHTS inhibition; also: % is scaled to controls: 0 for no effect and ±100 for the full control effect; nearly all actives have a fitted effect of over 60% in size
Summary of the method: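 Recombinant human AChE (50 mU/mL in the enzyme mix) and human liver microsomes (0.25 mg/mL final) were preincubated with compound and NADPH (0.25 mg/mL final) for 30 min at 37 C. Acetylthiocholine/DTNB was then added; thiocholine was read colorimetrically after 10 min at room temperature.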

[4] = molecular target: Acetylcholinesterase (Homo sapiens) (UniProt P22303); experiment: Acetylcholinesterase (AChE) small molecule antagonists: enzyme-based qHTS assay (AID 1347397); settings: Potency: AChE enzyme activity inhibition; outcome: AChE enzyme activity inhibition; also: nearly all actives have a fitted effect of over 55% in size; also: potency is read from the fitted curve at half-maximal effect
Summary of the method: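 Colorimetric DTNB read-out of thiocholine released from acetylthiocholine by recombinant human AChE (50 mU/mL as dispensed). Compounds were preincubated 30 min at RT before substrate/DTNB addition, with a 10 min RT reaction.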

[5] = qHTS assay for small molecule agonists of the p53 signaling pathway (AID 651631); also: % is scaled to controls: 0 for no effect and ±100 for the full control effect; nearly all actives have a fitted effect of over 15% in size
Summary of the method: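 We treat p53RE-bla HCT-116 cells with compounds for 16 h at 37 °C, add LiveBLAzer B/G FRET substrate for 2 h at room temperature, and measure fluorescence intensity.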

[6] = qHTS assay for small molecules that induce genotoxicity in human embryonic kidney cells expressing luciferase-tagged ATAD5 (AID 651632; active = well fitted curve in the direction sought with a large enough effect in the repeat runs; an effect the other way counts as inactive or inconclusive; also: % is scaled to controls: 0 for no effect and ±100 for the full control effect; nearly all actives have a fitted effect of over 15% in size)
Summary of the method: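 DMSO vehicle served as the control. HEK293T reporter cells, 16 hr at 37C, then 30 min Amplite at room temperature; ATAD5 induction is measured as luciferase activity.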

[7] = qHTS assay for small molecule disruptors of the mitochondrial membrane potential - cell viability (AID 720634);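 also: human HepG2 liver cancer cells; series mostly up to about 83 µM; % is scaled to controls: 0 for no effect and ±100 for the full control effect; nearly all actives have a fitted effect of over 20% in size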
Summary of the method: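 Viability of HepG2 cells is scored from ATP content by luminescence; cells are exposed to compound for 1 hr at 37 C and 5% CO2, then dosed with m-MPI dye before the CellTiter-Glo reagent.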

[8] = qHTS assay to test for compound auto fluorescence at 535 nm (green) in HepG2 cells (AID 720675; active = well fitted curve in the direction sought with a large enough effect in the repeat runs; an effect the other way counts as inactive or inconclusive; also: % is scaled to controls: 0 for no effect and ±100 for the full control effect)
[9] = qHTS assay to test for compound auto fluorescence at 590 nm (red) in HEK293 cells (AID 720679; active = well fitted curve in the direction sought with a large enough effect in the repeat runs; an effect the other way counts as inactive or inconclusive; also: % is scaled to controls: 0 for no effect and ±100 for the full control effect)
Summary of the method: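 Intensity at 540nm excitation and 590nm emission is reported as Rose Bengal sodium-equivalent autofluorescence. Measurements followed overnight exposure (37C, 5% CO2) of HEK293 cells, 2,000 per well, to 23 nL compound.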

[10] = qHTS assay to test for compound auto fluorescence at 535 nm (green) in HEK293 cells (AID 720680; active = well fitted curve in the direction sought with a large enough effect in the repeat runs; an effect the other way counts as inactive or inconclusive; also: % is scaled to controls: 0 for no effect and ±100 for the full control effect)
[11] = qHTS assay to test for compound auto fluorescence at 460 nm (blue) in HEK293 cell free culture (AID 720681; active = well fitted curve in the direction sought with a large enough effect in the repeat runs; an effect the other way counts as inactive or inconclusive; also: % is scaled to controls: 0 for no effect and ±100 for the full control effect)
Summary of the method: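 Compounds were added to cell-free DMEM with 10% FBS and fluorescence read directly. The blue channel used 405 nm excitation and 460 nm emission, with triamterene as the reference fluorophore.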

[12] = qHTS assay to test for compound auto fluorescence at 590 nm (red) in HEK293 cell free culture (AID 720683; active = well fitted curve in the direction sought with a large enough effect in the repeat runs; an effect the other way counts as inactive or inconclusive; also: % is scaled to controls: 0 for no effect and ±100 for the full control effect)
Summary of the method: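 Cell-free wells of DMEM with 10% FBS received compound, and intrinsic fluorescence was read at excitation/emission 540/590 nm. Values expressed as equivalence to Rose Bengal sodium.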

[13] = qHTS assay to test for compound auto fluorescence at 590 nm (red) in HepG2 cell free culture (AID 720684; active = well fitted curve in the direction sought with a large enough effect in the repeat runs; an effect the other way counts as inactive or inconclusive; also: % is scaled to controls: 0 for no effect and ±100 for the full control effect)
Summary of the method: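 Rose Bengal sodium served as the reference for red signal. Test compounds were dispensed into serum-containing MEM (10% FBS) without cells, and plates were read at 540/590 nm.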

[14] = qHTS assay to test for compound auto fluorescence at 460 nm (blue) in HepG2 cell free culture (AID 720685; active = well fitted curve in the direction sought with a large enough effect in the repeat runs; an effect the other way counts as inactive or inconclusive; also: % is scaled to controls: 0 for no effect and ±100 for the full control effect)
Summary of the method: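 Cell-free plates of MEM plus 10% FBS received 23 nL compound or DMSO vehicle; blue-channel (405/460 nm) intensity scored against triamterene as reference fluorophore.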

[15] = qHTS assay to test for compound auto fluorescence at 535 nm (green) in HepG2 cell free culture (AID 720686; active = well fitted curve in the direction sought with a large enough effect in the repeat runs; an effect the other way counts as inactive or inconclusive; also: % is scaled to controls: 0 for no effect and ±100 for the full control effect)
[16] = qHTS assay to identify small molecule antagonists of the glucocorticoid receptor (GR) signaling pathway - cell viability counter screen (AID 720693; active = well fitted curve in the direction sought with a large enough effect in the repeat runs; an effect the other way counts as inactive or inconclusive; also: % is scaled to controls: 0 for no effect and ±100 for the full control effect; nearly all actives have a fitted effect of over 55% in size)
[17] = qHTS assay for identifying genotoxic compounds that show differential cytotoxicity against isogenic chicken DT40 cell lines with known DNA damage response pathways - wild type cell line (AID 743012; active = well fitted curve in the direction sought with a large enough effect in the repeat runs; an effect the other way counts as inactive or inconclusive; also: potency is read from the fitted curve at half-maximal effect; nearly all actives have a fitted effect of over 60% in size)
Summary of the method: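 Viability of DNA repair-proficient chicken DT40 cells was assessed by CellTiter-Glo luminescence following 40 h compound exposure at 37 C/5% CO2.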

[18] = qHTS assay for identifying genotoxic compounds that show differential cytotoxicity against isogenic chicken DT40 cell lines with known DNA damage response pathways - Rev3 mutant cell line (AID 743014; active = well fitted curve in the direction sought with a large enough effect in the repeat runs; an effect the other way counts as inactive or inconclusive; also: potency is read from the fitted curve at half-maximal effect; nearly all actives have a fitted effect of over 55% in size)
[19] = qHTS assay for identifying genotoxic compounds that show differential cytotoxicity against isogenic chicken DT40 cell lines with known DNA damage response pathways - Rad54/Ku70 mutant cell line (AID 743015; active = well fitted curve in the direction sought with a large enough effect in the repeat runs; an effect the other way counts as inactive or inconclusive; also: potency is read from the fitted curve at half-maximal effect; nearly all actives have a fitted effect of over 60% in size)
[20] = qHTS assay to identify small molecule antagonists of the androgen receptor (AR) signaling pathway - cell viability counter screen (AID 743033; active = well fitted curve in the direction sought with a large enough effect in the repeat runs; an effect the other way counts as inactive or inconclusive; also: % is scaled to controls: 0 for no effect and ±100 for the full control effect; nearly all actives have a fitted effect of over 45% in size)
[21] = qHTS assay to identify small molecule antagonists of the androgen receptor (AR) signaling pathway using the MDA cell line - cell viability counter screen (AID 743041; active = well fitted curve in the direction sought with a large enough effect in the repeat runs; an effect the other way counts as inactive or inconclusive; also: % is scaled to controls: 0 for no effect and ±100 for the full control effect; nearly all actives have a fitted effect of over 45% in size)
Summary of the method: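 Cytotoxicity counter screen: MDA-kb2 AR-luc cells, compound + R1881, 16 h, 37C, 0% CO2; CellTiter-Fluor added at 15.5 h, fluorescence read after 30 min.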

[22] = qHTS assay to identify small molecule antagonists of the thyroid receptor (TR) signaling pathway - cell viability counter screen (AID 743064; active = well fitted curve in the direction sought with a large enough effect in the repeat runs; an effect the other way counts as inactive or inconclusive; also: potency is read from the fitted curve at half-maximal effect; nearly all actives have a fitted effect of over 50% in size)
Summary of the method: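 In rat pituitary GH3.TRE-Luc reporter cells co-exposed to compound and 1 nM T3 for 23.5 h, cytotoxicity was assessed with CellTiter-Fluor in the same wells, read by fluorescence.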

[23] = qHTS assay to identify small molecule antagonists of the thyroid receptor (TR) signaling pathway (AID 743065; active = well fitted curve in the direction sought with a large enough effect in the repeat runs; an effect the other way counts as inactive or inconclusive; also: potency is read from the fitted curve at half-maximal effect; nearly all actives have a fitted effect of over 55% in size)
Summary of the method: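 GH3.TRE-Luc rat pituitary cells (two TREs driving luciferase) were dosed with compound, then stimulated with 1 nM T3 (final) for 23.5 h at 37 C. ONE-Glo luminescence was the read-out, with CellTiter-Fluor fluorescence as the cytotoxicity counter-screen.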

[24] = test system: thyroid hormone receptor (rat, GH3 cells); experiment: qHTS assay to identify small molecule agonists of the thyroid receptor (TR) signaling pathway (AID 743066); also: % is scaled to controls: 0 for no effect and ±100 for the full control effect
[25] = qHTS assay to identify small molecule antagonists of the estrogen receptor alpha (ER-alpha) signaling pathway - cell viability counter screen (AID 743074);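 also: HEK293 cells carrying ER-alpha-UAS-bla reporter stimulated with 17beta-estradiol; % is scaled to controls: 0 for no effect and ±100 for the full control effect; nearly all actives have a fitted effect of over 45% in size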
[26] = molecular target: Estrogen receptor (Homo sapiens) (UniProt P03372); experiment: qHTS assay to identify small molecule agonists of the estrogen receptor alpha (ER-alpha) signaling pathway (AID 743075)
[27] = molecular target: Estrogen receptor (Homo sapiens) (UniProt P03372); experiment: qHTS assay to identify small molecule agonists of the estrogen receptor alpha (ER-alpha) signaling pathway using the BG1 cell line (AID 743079; active = well fitted curve in the direction sought with a large enough effect in the repeat runs; an effect the other way counts as inactive or inconclusive; also: % is scaled to controls: 0 for no effect and ±100 for the full control effect; nearly all actives have a fitted effect of over 20% in size)
[28] = qHTS assay to identify small molecule antagonists of the estrogen receptor alpha (ER-alpha) signaling pathway using the BG1 cell line (AID 743080);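 also: BG1 cells stimulated with 17beta-estradiol alongside compound; series mostly up to about 70 µM; % is scaled to controls: 0 for no effect and ±100 for the full control effect; nearly all actives have a fitted effect of over 25% in size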
Summary of the method: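 BG1Luc4E2, endogenous ER-alpha, 4xERE-luc; 5 d charcoal-stripped FBS, phenol red free; 24 h plating; cpd + 17beta-estradiol 21.5 h, 37 C/5% CO2; CellTiter-Fluor viability 30 min, then ONE-Glo luciferase 30 min RT.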

Aromatase (Homo sapiens) = Aromatase (Homo sapiens) (UniProt P11511); experiment: qHTS assay to identify aromatase inhibitors (AID 743083; active = well fitted curve in the direction sought with a large enough effect in the repeat runs; an effect the other way counts as inactive or inconclusive)
[29] = qHTS assay to identify aromatase inhibitors - cell viability counter screen (AID 743084; active = well fitted curve in the direction sought with a large enough effect in the repeat runs; an effect the other way counts as inactive or inconclusive)

Acetylcholinesterase (Homo sapiens), sequence (P22303 whole entry, looked up): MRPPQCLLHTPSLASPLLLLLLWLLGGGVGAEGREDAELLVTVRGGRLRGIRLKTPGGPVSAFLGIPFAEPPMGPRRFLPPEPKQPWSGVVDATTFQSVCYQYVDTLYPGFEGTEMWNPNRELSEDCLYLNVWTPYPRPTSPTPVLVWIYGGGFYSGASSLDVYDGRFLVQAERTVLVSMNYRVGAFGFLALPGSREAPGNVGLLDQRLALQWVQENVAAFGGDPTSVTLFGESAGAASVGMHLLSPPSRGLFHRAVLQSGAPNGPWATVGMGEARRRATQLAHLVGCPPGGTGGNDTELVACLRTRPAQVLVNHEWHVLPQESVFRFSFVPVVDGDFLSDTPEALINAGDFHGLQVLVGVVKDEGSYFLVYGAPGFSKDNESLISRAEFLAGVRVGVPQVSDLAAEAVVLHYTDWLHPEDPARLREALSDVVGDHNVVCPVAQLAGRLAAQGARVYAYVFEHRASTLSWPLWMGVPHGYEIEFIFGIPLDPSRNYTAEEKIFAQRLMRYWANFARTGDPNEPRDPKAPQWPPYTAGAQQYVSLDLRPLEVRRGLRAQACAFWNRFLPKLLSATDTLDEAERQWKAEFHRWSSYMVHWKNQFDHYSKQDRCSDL
Estrogen receptor (Homo sapiens), sequence (P03372 whole entry, looked up): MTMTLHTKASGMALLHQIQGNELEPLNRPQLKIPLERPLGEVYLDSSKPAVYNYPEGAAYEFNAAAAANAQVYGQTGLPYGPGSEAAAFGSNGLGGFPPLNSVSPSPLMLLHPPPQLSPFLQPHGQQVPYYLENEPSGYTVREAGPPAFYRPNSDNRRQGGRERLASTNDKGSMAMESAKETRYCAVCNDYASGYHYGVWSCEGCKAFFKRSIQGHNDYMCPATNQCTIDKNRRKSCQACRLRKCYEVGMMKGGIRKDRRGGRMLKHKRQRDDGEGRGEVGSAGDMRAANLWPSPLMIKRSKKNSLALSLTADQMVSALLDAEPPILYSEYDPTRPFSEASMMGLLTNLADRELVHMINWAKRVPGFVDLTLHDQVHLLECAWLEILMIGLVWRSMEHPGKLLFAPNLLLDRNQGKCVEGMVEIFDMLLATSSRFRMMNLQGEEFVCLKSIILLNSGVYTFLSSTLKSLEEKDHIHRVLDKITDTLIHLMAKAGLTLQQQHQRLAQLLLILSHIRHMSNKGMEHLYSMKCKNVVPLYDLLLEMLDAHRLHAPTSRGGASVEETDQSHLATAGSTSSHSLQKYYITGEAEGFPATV
Aromatase (Homo sapiens), sequence (P11511 whole entry, looked up): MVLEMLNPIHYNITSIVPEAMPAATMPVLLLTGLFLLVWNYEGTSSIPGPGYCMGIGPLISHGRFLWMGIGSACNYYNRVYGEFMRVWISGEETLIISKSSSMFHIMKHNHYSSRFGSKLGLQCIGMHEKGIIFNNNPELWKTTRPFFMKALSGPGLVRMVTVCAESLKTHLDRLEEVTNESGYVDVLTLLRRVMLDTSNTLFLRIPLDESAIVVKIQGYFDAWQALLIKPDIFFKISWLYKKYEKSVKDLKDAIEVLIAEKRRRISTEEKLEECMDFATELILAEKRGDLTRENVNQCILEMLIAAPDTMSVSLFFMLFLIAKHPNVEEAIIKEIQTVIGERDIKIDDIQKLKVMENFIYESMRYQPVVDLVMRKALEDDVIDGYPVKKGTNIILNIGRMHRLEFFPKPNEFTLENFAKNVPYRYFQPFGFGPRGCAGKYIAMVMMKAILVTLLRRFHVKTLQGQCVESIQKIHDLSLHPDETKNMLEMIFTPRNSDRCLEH

Oc1c(I)cc(Cl)c2cccnc12
inactive: Potency [1] | Potency [2] | Potency [3]

C1CN(SSN2CCOCC2)CCO1
inactive: Potency [1] | Potency [2] | Potency [3]

CCC(=O)c1ccc(O)cc1
inactive: Potency [4] | Potency [2] | Potency [3]

CC(=O)Oc1ccccc1C(=O)Nc1ncc([N+](=O)[O-])s1
inactive: Potency [4] | Potency [2] | Potency [3]

COc1cc2ncnc(Nc3cccc(Cl)c3)c2cc1OC
inactive: activity change, negative = inhibition [4] -0.138% [at 23.6 µM] | activity change, negative = inhibition [2] 1.23% [at 23.8 µM] | activity change, negative = inhibition [3] 1.05% [at 23.6 µM]

COc1cc(C=O)ccc1OC(=O)C(C)C
inactive: Potency [4] | Potency [2] | Potency [3]

O=C[C@@H](O)[C@H](O)[C@H](O)CO
inactive: Potency [4] | Potency [2] | Potency [3]

Cc1ncsc1CCO
inactive: Potency [4] | Potency [2] | Potency [3]

CCOC(C)=O
inactive: Potency [4] | Potency [2] | Potency [3]

CC(C)C[C@H]1C(=O)N2CCC[C@H]2[C@]2(O)O[C@](NC(=O)[C@@H]3C[C@@H]4c5cccc6[nH]cc(c56)C[C@H]4N(C)C3)(C(C)C)C(=O)N12
inactive: Potency [5] | Potency [6] | Potency [7] | Potency [8] | outcome [9] | Potency [10] | Potency [11] | outcome [12] | outcome [13] | Potency [14] | Potency [15] | Potency [16] | Potency [20] | Potency [21] | Potency [24] | Potency [25] | Potency [26] | Potency [27] | Potency [28] | Potency (Aromatase (Homo sapiens)) | Potency [29]
active: Potency [17] 29.8 µM | Potency [18] 23.7 µM | Potency [19] 29.8 µM | Potency [22] 29.8 µM | Potency [23] 29.8 µM

COc1cc(O)c(C(=O)c2ccccc2)cc1S(=O)(=O)O
inactive: Potency [4] | Potency [2] | Potency [3]

O=C(CCc1ccc(O)cc1)c1c(O)cc(O)cc1O
inactive: Potency [2] | Potency [3]
active: Potency [4] 57.7 µM

CCCCC(CC)COC(=O)CCCCC(=O)OCc1ccccc1 (stereo not given)
inactive: Potency [4] | Potency [2] | Potency [3]

C1CSCCS1
inactive: Potency [4] | Potency [2] | Potency [3]

CCCCCCCCOS(=O)(=O)O
inactive: Potency [4] | Potency [2] | Potency [3]

CC(=O)O[C@@H]1C(=O)O[C@@H]2[C@H]1OC(=O)[C@@H]2OC(C)=O
inactive: Potency [4] | Potency [2] | Potency [3]

CCCCCCCCCCCCCOC(=O)CCSCCC(=O)OCCCCCCCCCCCCC
inactive: activity change, negative = inhibition [4] 1.34% [at 23.6 µM] | activity change, negative = inhibition [2] -0.492% [at 23.8 µM] | activity change, negative = inhibition [3] 0.346% [at 23.6 µM]

CC1(C)[C@@H]2CC[C@@]1(C)[C@H](O)C2
inactive: Potency [4] | Potency [2] | Potency [3]

CC(=O)N[C@@H](Cc1ccc(O)cc1)C(=O)O
inactive: Potency [4] | Potency [2] | Potency [3]
